Screening results: PubChem, National Center for Advancing Translational Sciences (NCATS)
Most compounds without a hit are left out; they make up all but 2.4% or so of the library.
D2 PAM-1 = Beta-Arrestin HTS for Positive Allosteric Modulators of the Human D2 Dopamine Receptor: Potentiators | AID 624464, 2012 | DiscoveRx D2 beta-arrestin cells, luminescence, 90 min; 100% = 57 uM dopamine signal | hit rate 0.23% among 360,000 | D(2) dopamine receptor (Homo sapiens), P14416 | potentiation, % (no concentration beside the values); in the data active = potentiation above about 50%; inconclusive = mostly about 30% to 49%
Target sequence (P14416 whole entry, looked up): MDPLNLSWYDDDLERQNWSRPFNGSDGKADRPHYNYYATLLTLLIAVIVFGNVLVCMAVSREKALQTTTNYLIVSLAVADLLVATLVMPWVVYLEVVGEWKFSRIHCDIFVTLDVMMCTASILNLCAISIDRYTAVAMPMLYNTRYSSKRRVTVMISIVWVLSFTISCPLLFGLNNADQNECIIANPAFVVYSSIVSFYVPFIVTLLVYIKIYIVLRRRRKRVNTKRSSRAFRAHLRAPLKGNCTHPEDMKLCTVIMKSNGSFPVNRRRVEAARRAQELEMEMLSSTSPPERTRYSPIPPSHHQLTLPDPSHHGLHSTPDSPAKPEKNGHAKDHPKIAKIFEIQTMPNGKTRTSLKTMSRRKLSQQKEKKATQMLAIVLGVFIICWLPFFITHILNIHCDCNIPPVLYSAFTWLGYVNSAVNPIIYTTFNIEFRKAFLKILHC
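PathHunter beta-arrestin assay in DiscoveRx D2 cells. Compounds were added with an EC20 of dopamine (50 nM final) for 90 min at 37 deg C. Luminescence was read 1 h after detection reagent, with 57 uM dopamine as the EC100 control.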
D2 ag-1 = Beta-Arrestin HTS for Positive Allosteric Modulators of the Human D2 Dopamine Receptor: Agonists; DiscoveRx PathHunter D2 beta-arrestin, luminescence, 90 min; 100% = 57 uM dopamine signal; hit rate 0.084% among 360,000; activation, % (concentration not given with the values); AID 624465, 2012; in the data active = activation above about 40%; inconclusive = between about 15% and that limit
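DiscoveRx PathHunter D2 beta-arrestin cells (2,100/well) attached overnight, then compound-stimulated 90 min at 37 C in HBSS/10 mM HEPES/0.1% Tween-20 buffer; beta-galactosidase complementation read by luminescence after 1 h at ambient temperature. Dopamine 57 uM final (EC100) as control.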
D2 PAM-2 = HTS Assay for Positive Allosteric Modulators of the Human D2 Dopamine Receptor: Primary Screen for Potentiators. D(2) dopamine receptor (Homo sapiens), P14416. HEK293 T-REx D2, calcium flux, EC20 dopamine potentiation. potentiation, % at 10 µM. hit rate 0.34% among 340,000. AID 485347, 2010;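 active = potentiation over 3 SD above the plate norm, cut at about 30% in these data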; note: 0% is about no effect
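Calcium flux readout, no-wash dye, 1 read/s. Inducible HEK293 Trex D2 line, overnight 30 C. Compound alone 180 s (agonist flags), then EC20 dopamine, another 180 s to score potentiation.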
D2 ag-2 = HTS Assay for Allosteric Agonists of the Human D2 Dopamine Receptor: Primary Screen for Agonists; HEK293 T-REx D2 cells, calcium flux agonist mode; AID 485358, 2010; hit rate 0.53% among 340,000; activation, % at 2 µM; D(2) dopamine receptor (Homo sapiens), P14416;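 active = activation over 3 SD above normal in the single-dose calcium agonist read, cut at about 30% in these data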; note: 0% is about no effect
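Tetracycline-induced HEK293 Trex cells with D2 receptor force-coupled to calcium signaling, plated overnight at 30 C and loaded with no-wash calcium dye. Calcium flux read kinetically for 180 s after compound addition; responses flag agonists.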
D2 antag = HTS Assay for Allosteric Antagonists of the Human D2 Dopamine Receptor: Primary Screen for Antagonists; D(2) dopamine receptor (Homo sapiens), P14416; HEK293 TREx D2 cells, calcium flux, dopamine EC80; inhibition, % at 10 µM; hit rate 2% among 340,000; AID 485344, 2010; in the data active = inhibition above about 30%; inactive = below that, where a call was filed; note: 0% is about no effect
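Inhibition of EC80 dopamine-driven calcium flux, recorded kinetically, defines activity here; cells are a tetracycline-induced HEK293 T-REx line expressing force-coupled D2.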
Active calls of the source: *.

For COc1ccc(OC)c(S(=O)(=O)Nc2ccccc2C(=O)N2CCCCC2)c1 the results were D2 PAM-1 -3, D2 ag-1 1, D2 PAM-2 -8, D2 ag-2 0 and D2 antag 7.
CCCCCOC(=O)c1ccc(OC(=O)c2sc3ncn(Cc4cccc(F)c4)c(=O)c3c2C)cc1 was read as D2 PAM-2 13.
`O=C(COC(=O)CCNS(=O)(=O)c1ccccc1F)Nc1nnc(-c2ccccc2)o1` gave D2 PAM-1 9, D2 ag-1 -6, D2 PAM-2 -8, D2 ag-2 -1 and D2 antag 32*.
For Cc1nnc2n1N=C(c1ccc(F)cc1F)CS2 the results were D2 PAM-1 -2, D2 ag-1 -3, D2 PAM-2 18, D2 ag-2 0 and D2 antag 2.
For Cc1ccc(CNc2ccc(N3CCOCC3)cc2)s1 the results were D2 PAM-1 18, D2 ag-1 2, D2 PAM-2 -10, D2 ag-2 -1 and D2 antag 8.
Screening CC(=O)CC(c1ccccc1)S(=O)(=O)c1ccc([N+](=O)[O-])cc1 (stereo not drawn) returned D2 PAM-1 -5, D2 ag-1 -6, D2 PAM-2 -6, D2 ag-2 1 and D2 antag 70*.
`COc1ccccc1CNC(=O)COC(=O)C1CCN(S(=O)(=O)c2ccc(C)c(C)c2)CC1` gave D2 PAM-1 5, D2 ag-1 2, D2 PAM-2 30*, D2 ag-2 0 and D2 antag -13.
`CCn1c(=O)c(C(=O)NNC(=O)c2ccccc2Cl)c(O)c2ccccc21` gave D2 PAM-1 -10, D2 ag-1 -2, D2 ag-2 -3 and D2 antag -17.
Screening CC(C)N(C)c1ncnc2c1ncn2[C@H]1CN(Cc2ccc(-c3ccccc3)cc2)C[C@@H](CO)O1 returned D2 PAM-1 -6 and D2 ag-1 2.
`COc1ccc2ccccc2c1/C=N/NC(=O)c1nnn(-c2nonc2N)c1C(C)C` gave D2 PAM-1 -29, D2 ag-1 0, D2 PAM-2 -6, D2 ag-2 1 and D2 antag 35*.
Screening Cc1cc(C)c(NC(=O)C2CCCN(S(=O)(=O)c3c(C)noc3C)C2)c(C)c1 (stereo not drawn) returned D2 PAM-2 30 and D2 ag-2 -1.
`COc1ccc(NC(=O)c2sc3nc(-c4cc5ccc(OC)cc5oc4=O)[nH]c(=O)c3c2C)cc1` gave D2 PAM-2 5 and D2 ag-2 -1.
Screening Nc1ccccc1C(=O)NCc1ccc(Cl)cc1 returned D2 PAM-1 8, D2 ag-1 2, D2 PAM-2 1, D2 ag-2 27 and D2 antag 30*.
Screening CCN1CCC(NC(=O)Nc2ccccc2C(=O)OC)CC1 returned D2 PAM-1 -17, D2 ag-1 -1, D2 PAM-2 -5, D2 ag-2 -1 and D2 antag -13.
For CC(C)(C)c1ccc2c(c1)OCC(C(=O)O)O2 (stereo not drawn) the results were D2 PAM-1 2, D2 ag-1 -4 and D2 PAM-2 113*.
`COc1cc(C2CC(=O)Nc3cc4c(cc32)OCCO4)cc(OC)c1O` (stereo not drawn) gave D2 PAM-2 -2 and D2 ag-2 1.
Screening CCOC(=O)C1=C(C)n2c(s/c(=C3\C(=O)Nc4ccccc43)c2=O)=NC1c1ccc(OC)cc1 (stereo not drawn) returned D2 PAM-1 -37, D2 ag-1 -3, D2 PAM-2 8, D2 ag-2 0 and D2 antag 40*.
COc1cc(NC(=S)NC(=O)CCc2ccccc2)cc(OC)c1 was read as D2 PAM-1 62*, D2 ag-1 4, D2 PAM-2 4, D2 ag-2 1 and D2 antag -4.
`CCOC(=O)c1cc2sccc2n1CC(=O)N1CCc2ccccc21` gave D2 PAM-1 -6, D2 ag-1 -1, D2 PAM-2 34*, D2 ag-2 0 and D2 antag 0.
`CC1CCCC(C)N1C(=O)c1ccc(S(=O)(=O)NCc2ccco2)cc1` (stereo not drawn) gave D2 PAM-1 -6, D2 ag-1 0, D2 ag-2 -3 and D2 antag 37*.
For C=CCNC(=O)c1onc(CSc2ccc(F)cc2)c1C(=O)O the results were D2 PAM-1 2, D2 ag-1 3, D2 PAM-2 8, D2 ag-2 0 and D2 antag 5.
For CN1Cc2cccc3c2C(Cc2ccccc2S3)C1 (stereo not drawn) the results were D2 PAM-1 -34, D2 ag-1 -2, D2 PAM-2 -25, D2 ag-2 1 and D2 antag 48*.
Screening COC(=O)c1c(-c2ccc(Cl)cc2)noc1N1CCN(c2ccc(C)cc2C)CC1 returned D2 PAM-2 3 and D2 ag-2 0.
For COc1cc2[nH]cc(C(=O)NCc3ccccc3)c(=O)c2cc1OC the results were D2 PAM-1 -4, D2 ag-1 5, D2 PAM-2 15, D2 ag-2 1 and D2 antag 10.
For CC(NC(=O)c1ccccc1Cl)C(=O)Nc1ccc2c(c1)OCO2 (stereo not drawn) the results were D2 PAM-1 -6, D2 ag-1 -8, D2 PAM-2 -10, D2 ag-2 0 and D2 antag 73*.
`CCOc1ccc(-c2c(C(=O)N/N=C/c3ccc(C)o3)nnn2-c2nonc2N)cc1` gave D2 PAM-1 -1, D2 ag-1 -4, D2 PAM-2 -5, D2 ag-2 0 and D2 antag 8.
For CN(c1ccc(C(=O)Nc2ccc(CC#N)cc2)cc1)S(C)(=O)=O the results were D2 PAM-1 0, D2 ag-1 -3, D2 PAM-2 4, D2 ag-2 0 and D2 antag 41*.
COC(=O)C1CCN(S(=O)(=O)c2ccc(NC(C)=O)cc2)CC1 was read as D2 PAM-1 -19, D2 ag-1 -4, D2 PAM-2 2, D2 ag-2 1 and D2 antag -17.
`CC(=O)N1c2ccc(S(=O)(=O)N(C)CC(=O)NC3CCCCC3C)cc2CC1C` (stereo not drawn) gave D2 PAM-1 -5, D2 ag-1 6, D2 PAM-2 42*, D2 ag-2 0 and D2 antag 5.
O=C(NCCc1ccccc1)C1COc2ccccc2O1 (stereo not drawn) was read as D2 PAM-1 -8, D2 ag-1 2, D2 PAM-2 -4, D2 ag-2 0 and D2 antag -5.
